Assay results published in ChEMBL document CHEMBL4513216, “Probing the Open Global Health Chemical Diversity Library for Multistage-Active Starting Points for Next-Generation Antimalarials” (ACS Infect Dis, 2020).
Screen size: about 69,000 compounds; about 8,600 (12%) showed an effect of 50% or more. The sample holds strong results, similar compounds and a random draw of the others, so the mix is not that of the screen.

Test system: Plasmodium berghei
Assay: Screen against P. berghei liver stage (PbLuc), transformed with Luciferase, at 10uM
Type: functional, HepG2
Details: tested at 10 uM

With O=C(O)c1cc2c(nc1-c1ccncc1)CCN(C1CCOC1)CC2 (configuration not stated) as the compound, how does the INHIBITION read?
Its INHIBITION is -28.2%.

With CN1CCC(c2nnc(CN3CCCCC3)n2C)CC1 as the compound, how does the INHIBITION read?
Its INHIBITION is 25.4%.

Cc1nccn1CC1CCCN1CCCc1nc(-c2cccs2)no1 (configuration not stated) was tested. Which INHIBITION did it give?
Its INHIBITION is 68.4%.

For CCn1cc(C(=O)N2CCCC(c3[nH]ncc3S(C)(=O)=O)C2)cn1 (configuration not stated), which INHIBITION is on record?
Its INHIBITION is 16.9%.

For CC(NC(=O)c1cccc[n+]1[O-])c1ccc2c(c1)CCC(=O)N2 (configuration not stated), which INHIBITION is on record?
Its INHIBITION is 62.6%.

With Fc1cccc(C2CCCN2Cc2nnnn2C2CC2)c1 (configuration not stated) as the compound, how does the INHIBITION read?
The INHIBITION was 31.1%.

Which INHIBITION does the source give for CCCc1nc(C)c(C(=O)NCCn2ccnc2)s1 here?
Its INHIBITION is 51%.

How did the INHIBITION turn out when Fc1ccc(-c2n[nH]cc2CNCCn2cccn2)cc1 was run?
Its INHIBITION is 77.6%.

Which INHIBITION does the source give for Cc1nnc(-c2cccc(C#N)c2)n1C1CCCN(C(C)C)C1=O (configuration not stated) here?
The INHIBITION was -18.9%.

Which INHIBITION does the source give for COCCC1CCCCN1C(=O)c1coc(COc2ccccc2F)n1 (configuration not stated) here?
The INHIBITION was 29.735%.

CC(=O)c1cccc(NC(=O)Cn2cc(-c3ccccc3)ncc2=O)c1 was tested. Which INHIBITION did it give?
Its INHIBITION is 17%.

How did the INHIBITION turn out when Cc1ccc(Cl)cc1N1CCC(CNC(=O)Cn2cccn2)C1 (configuration not stated) was run?
The INHIBITION was 10.083%.

How did the INHIBITION turn out when O=C1CC[C@@H]2[C@@H](CCN2C(=O)c2ccsc2)N1CC1CC1 was run?
The INHIBITION was 47.8%.

For CC(C)(C)c1coc([C@@H]2COCCN2Cc2ccccc2)n1, which INHIBITION is on record?
Its INHIBITION is 3.25%.

With CS(=O)(=O)CCCSCc1ccc(Br)c(F)c1 as the compound, how does the INHIBITION read?
Its INHIBITION is -59.7%.

How did the INHIBITION turn out when CC(C)n1ccnc1CN1CCOC(CCc2ccccc2)C1 (configuration not stated) was run?
The INHIBITION was 9.34%.

Which INHIBITION does the source give for Cc1n[nH]c(C)c1C1COCCN1C(=O)c1cccc(F)c1F (configuration not stated) here?
The INHIBITION was -0.25%.

How did the INHIBITION turn out when CCCNC(=O)C[S+]([O-])Cc1csc(C2CCCCC2)n1 (configuration not stated) was run?
The INHIBITION was 23%.

With CCn1ccnc1CN1CCCC1c1c(C)nn(C)c1OC (configuration not stated) as the compound, how does the INHIBITION read?
The INHIBITION was 65.4%.

Which INHIBITION does the source give for COCCN1CCC(c2ncc(C(=O)N3CCOCC3)c(C)n2)CC1 here?
The INHIBITION was -2.09%.

How did the INHIBITION turn out when CCc1nnc2n1CCN(CC(O)CN1CCC(C)CC1)C2 (configuration not stated) was run?
The INHIBITION was 30.3%.

How did the INHIBITION turn out when CC(C)=CCN1CCN(Cc2cc(C)c(O)c(C)c2)CC1CCO (configuration not stated) was run?
Its INHIBITION is 51.3%.

For COCc1cnc2n1CCN(C(=O)c1ccc3ccccc3n1)C2C (configuration not stated), which INHIBITION is on record?
The INHIBITION was 61.1%.

CC(C)(C)c1nc(CN2CCC(c3ccnn3CCO)CC2)no1 was tested. Which INHIBITION did it give?
The INHIBITION was -17%.

Which INHIBITION does the source give for CC1CCCN(C(=O)CCc2cccnc2)C1 (configuration not stated) here?
Its INHIBITION is 20.9%.

For O=C(C(c1ccccc1)S(=O)(=O)c1ccccn1)N1CCCC1 (configuration not stated), which INHIBITION is on record?
The INHIBITION was 14.2%.

For COCC1(CNc2cc(C(C)C)nc(N)n2)CC1, which INHIBITION is on record?
The INHIBITION was 41.2%.

How did the INHIBITION turn out when CCNC(=O)CCC(=O)N1CCC(Oc2cc(C)ccc2C)CC1 was run?
The INHIBITION was 14.9%.

CN(c1ccc(C(=O)NCCN2CCOCC2)c(Cl)c1)S(C)(=O)=O was tested. Which INHIBITION did it give?
Its INHIBITION is 38.5%.

With Cc1csc(N2CCN(C(=O)Cc3cccs3)CC2)n1 as the compound, how does the INHIBITION read?
The INHIBITION was 28.8%.

CC(C)Cc1noc(CN2CCN(CCOc3ccc(Cl)cc3)CC2)n1 was tested. Which INHIBITION did it give?
The INHIBITION was 79.9%.

With O=C(N[C@@H]1CC[C@@H](n2ccnc2)[C@@H]1O)c1cc2c(s1)CCC2 as the compound, how does the INHIBITION read?
The INHIBITION was 9.93%.

With CC(=O)N1[C@H](CN(C)C)C[C@@H]2CN(C(=O)c3occc3C)CC[C@@H]21 as the compound, how does the INHIBITION read?
The INHIBITION was 12.4%.

O=C(NCCn1nc(-n2cncn2)ccc1=O)c1ccc(F)cc1F was tested. Which INHIBITION did it give?
Its INHIBITION is 7.77%.

How did the INHIBITION turn out when CC(C)N(C)C(=O)C1CCN(Cc2cc3c(cc2O)CCC3)CC1 was run?
Its INHIBITION is 33.6%.

How did the INHIBITION turn out when Cc1ccc(C2c3c(n[nH]c3C)N=C3COC(=O)C32)cc1C (configuration not stated) was run?
Its INHIBITION is 55.3%.

How did the INHIBITION turn out when Cc1cc(C(F)(F)F)nc(CCNc2nc(C)nc3sccc23)n1 was run?
Its INHIBITION is 43.2%.

How did the INHIBITION turn out when Cc1nn(C)c(C)c1-c1ccnc(N(C)Cc2noc(C(C)C)n2)n1 was run?
The INHIBITION was 4.35%.

For Cc1c(Br)cc2c(c1C)OCC(N(C)C)C2=O (configuration not stated), which INHIBITION is on record?
The INHIBITION was 24.8%.

For Cc1n[nH]c(C)c1C1CCCN1C(=O)NC(C)(C)C (configuration not stated), which INHIBITION is on record?
Its INHIBITION is 31.1%.

For Cc1nccc(-c2cccc(NCC(=O)N3CCOC(C)C3)c2)n1 (configuration not stated), which INHIBITION is on record?
Its INHIBITION is 15.5%.

Which INHIBITION does the source give for C=Cc1ccc(C(=O)N2CCCC(Nc3ccc(F)cc3)C2)cc1 (configuration not stated) here?
The INHIBITION was 36.8%.

With OCCO[C@H]1C[C@@H](O)C12CCN(Cc1nc(C(F)(F)F)no1)CC2 as the compound, how does the INHIBITION read?
Its INHIBITION is -17.8%.

Which INHIBITION does the source give for Cn1ccc(-c2cc(C(=O)N3CCC(C(N)=O)CC3)c3ccccn23)n1 here?
Its INHIBITION is -23.1%.

With O=C1N(Cc2cccc(Cl)c2)CCC12CCCNC2 (configuration not stated) as the compound, how does the INHIBITION read?
Its INHIBITION is -15.9%.

Which INHIBITION does the source give for COc1ccc(C(=O)N2CCC(Oc3ccccc3)(C(=O)O)CC2)o1 here?
Its INHIBITION is 50.1%.

For Cc1cc(CN(C)C2CCCN(Cc3noc(C4CC4)n3)C2)no1 (configuration not stated), which INHIBITION is on record?
Its INHIBITION is 53.8%.

For Cc1ncsc1C(=O)N1CC[C@@]2(O)CCN(C(=O)N3CCCC3)C[C@H]2C1, which INHIBITION is on record?
Its INHIBITION is 65.7%.

For CCN(CC)c1ncnc2c1CCN(C(=O)Cc1ccccn1)CC2, which INHIBITION is on record?
The INHIBITION was -49.6%.

O=C(c1ccoc1)N1CCC2(CC1)COC(COCc1ccccn1)C2 (configuration not stated) was tested. Which INHIBITION did it give?
The INHIBITION was 23.8%.

Which INHIBITION does the source give for O=C(NCCC1CN(Cc2c[nH]cn2)CCO1)Nc1ccccc1 (configuration not stated) here?
The INHIBITION was 1.79%.

How did the INHIBITION turn out when O=C1CC2(CCCCN2C(=O)c2ccco2)CN1c1cccnc1 (configuration not stated) was run?
Its INHIBITION is 76.5%.

Which INHIBITION does the source give for CSCc1ccc(N(C)CC2CCCN(C(C)C)C2)nc1 (configuration not stated) here?
Its INHIBITION is -43.1%.

O=C(CCc1ccc(F)c(F)c1)N1CCCCC1Cn1cccn1 (configuration not stated) was tested. Which INHIBITION did it give?
The INHIBITION was 21.5%.

How did the INHIBITION turn out when Cc1nn(C)c2cn(C(C)C(=O)NCc3ccncc3)nc12 (configuration not stated) was run?
The INHIBITION was 32.5%.

COc1c(CNCc2ccccc2Cn2ccnc2)c(C)nn1C was tested. Which INHIBITION did it give?
Its INHIBITION is 24%.

With CCN(CC1CCOC1)C(=O)NCc1nnc2n1CCC2 (configuration not stated) as the compound, how does the INHIBITION read?
Its INHIBITION is 42%.
